Calls of active or inactive are those of the source. Rule for the calls: active = hit-call score of the fitted dose curve at least 0.9, where 1 is the maximum; inactive = score below 0.9.
Legend:
Conditions in all cases: mRNA level, 48 h; actives raise or lower the signal
[1] = read-out: adenosine kinase (ADK) gene, ADK (gene 132); assay: LTEA_HepaRG_ADK: Life Technologies and Expression Analysis (LTEA) Assay for adenosine kinase (ADK) gene using HepaRG (AID 2283471)
Procedure, shortened: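 Following 48 h exposure of HepaRG cells in 0.5% DMSO (top concentration 100 uM, duplicate wells), ADK mRNA induction or suppression was measured by qRT-PCR, normalised to ACTB/GAPDH/POLR2A, and fitted bidirectionally relative to vehicle.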

[2] = read-out: Alpha-fetoprotein (AFP) gene, AFP (gene 174); assay: LTEA_HepaRG_AFP: Life Technologies and Expression Analysis (LTEA) Assay for Alpha-fetoprotein (AFP) gene using HepaRG (AID 2283472)
Procedure, shortened: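 After a 48 h plating period, cells are moved to serum-free induction medium and dosed in duplicate (100 uM maximum, half-log dilutions, 0.5% DMSO) for another 48 h. Total RNA goes to TaqMan qRT-PCR; AFP signal is housekeeping-normalized.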

[3] = read-out: BCL2L11 (gene 10018); assay: LTEA_HepaRG_BCL2L11: Life Technologies and Expression Analysis (LTEA) Assay for Bcl-2 (BCL2L11) gene using HepaRG (AID 2283473)
Procedure, shortened: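 Differentiated human HepaRG cells were exposed 48 h in serum-free induction medium to eight half-log concentrations up to 100 uM in 0.5% DMSO, in duplicate. BCL2L11 mRNA was quantified by TaqMan qRT-PCR, normalized to ACTB, GAPDH and POLR2A; induction or repression fitted versus DMSO.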

[4] = read-out: Apolipoprotein A-V (APOA5) gene, APOA5 (gene 116519); assay: LTEA_HepaRG_APOA5: Life Technologies and Expression Analysis (LTEA) Assay for Apolipoprotein A-V (APOA5) gene using HepaRG (AID 2283474)
Procedure, shortened: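 Differentiated HepaRG cells in serum-free induction medium, exposed 48 h in duplicate to eight half-log concentrations topping at 100 uM (0.5% DMSO). APOA5 mRNA by Fluidigm TaqMan qRT-PCR, normalized to ACTB, GAPDH and POLR2A; bidirectional fit versus DMSO.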

[5] = read-out: Apoptosis regulator Bcl-2 (Homo sapiens) (UniProt P10415); assay: LTEA_HepaRG_BCL2: Life Technologies and Expression Analysis (LTEA) Assay for Bcl-2 gene using HepaRG (AID 2283475)
Procedure, shortened: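 Expression change of BCL2 mRNA in HepaRG after 48 h dosing, quantified by TaqMan qRT-PCR against three endogenous controls. Concentration-response used eight points up to 100 uM, vehicle 0.5% DMSO.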

[6] = read-out: Bcl-2 (BID) gene, BID (gene 637); assay: LTEA_HepaRG_BID: Life Technologies and Expression Analysis (LTEA) Assay for Bcl-2 (BID) gene using HepaRG (AID 2283476)
Procedure, shortened: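 Gain or loss of BID expression is fitted relative to 0.5% DMSO vehicle. Human HepaRG liver cells received a 48 h chemical exposure over an eight-point concentration range.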

[7] = read-out: Caspase-3 (Homo sapiens) (UniProt P42574); assay: LTEA_HepaRG_CASP3: Life Technologies and Expression Analysis (LTEA) Assay for cysteine-aspartic acid protease (CASP3) using HepaRG (AID 2283477)
Procedure, shortened: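 Differentiated HepaRG cells, plated 48 h, were treated in duplicate in serum-free induction medium for 48 h with eight half-log concentrations up to 100 uM in 0.5% DMSO. CASP3 mRNA measured by qRT-PCR, normalized to ACTB, GAPDH, POLR2A.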

[8] = read-out: Cytochrome P450 (CYP24A1), CYP24A1 (gene 1591); assay: LTEA_HepaRG_CYP24A1: Life Technologies and Expression Analysis (LTEA) Assay for Cytochrome P450 (CYP24A1) using HepaRG (AID 2283478)
Procedure, shortened: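 HepaRG cells plated 48 h, then exposed in duplicate in serum-free induction medium for 48 h to 8-point half-log series from 100 uM in 0.5% DMSO. CYP24A1 mRNA by Fluidigm qRT-PCR, normalized to ACTB, GAPDH, POLR2A; bidirectional fit versus DMSO.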

[9] = read-out: Cytochrome P450 (CYP1A2), CYP1A2 (gene 1544); assay: LTEA_HepaRG_CYP1A2: Life Technologies and Expression Analysis (LTEA) Assay for Cytochrome P450 (CYP1A2) using HepaRG (AID 2283479)
Procedure, shortened: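 Differentiated human HepaRG cells in serum-free induction medium exposed 48 hours in duplicate to 8 half-log concentrations from 100 uM, 0.5% DMSO. CYP1A2 mRNA quantified by qRT-PCR, normalized to ACTB, GAPDH and POLR2A; bidirectional fitting versus DMSO.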

[10] = read-out: cysteine-aspartic acid protease (CASP8), CASP8 (gene 841); assay: LTEA_HepaRG_CASP8: Life Technologies and Expression Analysis (LTEA) Assay for cysteine-aspartic acid protease (CASP8) using HepaRG (AID 2283480)
Procedure, shortened: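 Differentiated human HepaRG cells, plated 48 h then switched to serum-free induction medium, were exposed in duplicate for 48 h to 8 half-log concentrations up to 100 uM in 0.5% DMSO. CASP8 mRNA was quantified by qRT-PCR, normalized to ACTB/GAPDH/POLR2A.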

[11] = read-out: Cytochrome P450 (CYP2B6), CYP2B6 (gene 1555); assay: LTEA_HepaRG_CYP2B6: Life Technologies and Expression Analysis (LTEA) Assay for Cytochrome P450 (CYP2B6) using HepaRG (AID 2283481)
Procedure, shortened: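 Differentiated human HepaRG cells in serum-free induction medium, dosed in duplicate for 48 h over 8 half-log concentrations topping at 100 uM (0.5% DMSO). CYP2B6 mRNA measured by TaqMan qRT-PCR, normalized to ACTB, GAPDH, POLR2A; bidirectional fit versus DMSO.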

[12] = read-out: Cytochrome P450 2C19 (Homo sapiens) (UniProt P33261); assay: LTEA_HepaRG_CYP2C19: Life Technologies and Expression Analysis (LTEA) Assay for CYP2C19 using HepaRG (AID 2283482)
Procedure, shortened: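 Differentiated HepaRG cells in serum-free induction medium exposed 48 h in duplicate, 8 concentrations from 100 uM by half-log steps in 0.5% DMSO. CYP2C19 mRNA measured by TaqMan qRT-PCR, normalized to ACTB, GAPDH, POLR2A. Bidirectional fit versus DMSO.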

[13] = read-out: CYP2C8 (gene 1558); assay: LTEA_HepaRG_CYP2C8: Life Technologies and Expression Analysis (LTEA) Assay for CYP2C8 using HepaRG (AID 2283483)
Procedure, shortened: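 Differentiated human HepaRG cells were exposed for 48 h in serum-free induction medium to eight half-log concentrations up to 100 uM in 0.5% DMSO, in duplicate. CYP2C8 mRNA was measured by TaqMan qRT-PCR, normalized to ACTB, GAPDH and POLR2A, and fitted bidirectionally against DMSO.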

[14] = read-out: CYP2C9 (gene 1559); assay: LTEA_HepaRG_CYP2C9: Life Technologies and Expression Analysis (LTEA) Assay for CYP2C9 using HepaRG (AID 2283484)
Procedure, shortened: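 Differentiated human HepaRG cells were exposed 48 h in serum-free induction medium to eight half-log concentrations up to 100 uM in 0.5% DMSO. CYP2C9 mRNA was measured by qRT-PCR, normalized to ACTB, GAPDH and POLR2A, and fitted bidirectionally against DMSO.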

[15] = read-out: CYP2E1 (gene 1571); assay: LTEA_HepaRG_CYP2E1: Life Technologies and Expression Analysis (LTEA) Assay for CYP2E1 using HepaRG (AID 2283485)
Procedure, shortened: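 Differentiated HepaRG cells were treated in duplicate for 48 h with chemicals in 0.5% DMSO, from 100 uM downward in half-log dilutions. RNA was then analysed by qRT-PCR for CYP2E1 induction or loss.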

[16] = read-out: CYP4A11 (gene 1579); assay: LTEA_HepaRG_CYP4A11: Life Technologies and Expression Analysis (LTEA) Assay for CYP4A11 using HepaRG (AID 2283486)
Procedure, shortened: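 Differentiated HepaRG cells, 48 h after plating, exposed in duplicate for 48 h to 8 half-log concentrations up to 100 uM in 0.5% DMSO in serum-free induction medium. CYP4A11 mRNA measured by TaqMan qRT-PCR, normalized to ACTB, GAPDH and POLR2A.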

[17] = read-out: Cytochrome P450 3A4 (Homo sapiens) (UniProt P08684); assay: LTEA_HepaRG_CYP3A4: Life Technologies and Expression Analysis (LTEA) Assay for CYP3A4 using HepaRG (AID 2283487)
Procedure, shortened: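 In a human hepatic line (HepaRG), duplicate wells were treated 48 h with up to 100 uM chemical in half-log dilutions. Endpoint: CYP3A4 mRNA induction or loss relative to 0.5% DMSO vehicle, by qRT-PCR.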

[18] = read-out: DNA damage-inducible transcript 3 (DDIT3), DDIT3 (gene 1649); assay: LTEA_HepaRG_DDIT3: Life Technologies and Expression Analysis (LTEA) Assay for DNA damage-inducible transcript 3 (DDIT3) using HepaRG (AID 2283488)
Procedure, shortened: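 Changes in DDIT3 transcript, in either direction relative to 0.5% DMSO vehicle, were quantified by TaqMan qRT-PCR after 48 h chemical exposure of HepaRG cells at 8 concentrations, maximum 100 uM.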

[19] = read-out: Pro-epidermal growth factor (Homo sapiens) (UniProt P01133); assay: LTEA_HepaRG_EGF: Life Technologies and Expression Analysis (LTEA) Assay for Epidermal growth factor (EGF) using HepaRG (AID 2283489)
Procedure, shortened: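 HepaRG cells (~100,000/well, 48 h pre-culture) exposed in duplicate for 48 h in serum-free induction medium to 8 half-log concentrations up to 100 uM in 0.5% DMSO. EGF mRNA by qRT-PCR, normalized to ACTB/GAPDH/POLR2A; bidirectional fit versus DMSO.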

[20] = read-out: Early growth response protein 1 (EGR1) transcription factor, EGR1 (gene 1958); assay: LTEA_HepaRG_EGR1: Life Technologies and Expression Analysis (LTEA) Assay for Early growth response protein 1 (EGR1) transcription factor using HepaRG (AID 2283490)
Procedure, shortened: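 Differentiated human HepaRG cells in serum-free induction medium were exposed in duplicate for 48 h to eight concentrations (top 100 uM, half-log steps) in 0.5% DMSO. EGR1 mRNA was quantified by qRT-PCR, normalized to ACTB, GAPDH and POLR2A, and fitted bidirectionally versus DMSO.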

Measured: AC50

Apoptosis regulator Bcl-2 (Homo sapiens), sequence (P10415 whole entry, looked up): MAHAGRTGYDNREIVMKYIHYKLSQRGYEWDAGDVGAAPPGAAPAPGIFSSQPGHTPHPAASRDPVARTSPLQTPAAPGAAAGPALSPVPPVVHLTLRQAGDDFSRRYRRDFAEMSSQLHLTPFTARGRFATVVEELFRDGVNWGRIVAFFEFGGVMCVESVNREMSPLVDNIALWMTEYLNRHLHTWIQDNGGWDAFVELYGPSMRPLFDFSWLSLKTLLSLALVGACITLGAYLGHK
Cytochrome P450 2C19 (Homo sapiens), sequence (P33261 whole entry, looked up): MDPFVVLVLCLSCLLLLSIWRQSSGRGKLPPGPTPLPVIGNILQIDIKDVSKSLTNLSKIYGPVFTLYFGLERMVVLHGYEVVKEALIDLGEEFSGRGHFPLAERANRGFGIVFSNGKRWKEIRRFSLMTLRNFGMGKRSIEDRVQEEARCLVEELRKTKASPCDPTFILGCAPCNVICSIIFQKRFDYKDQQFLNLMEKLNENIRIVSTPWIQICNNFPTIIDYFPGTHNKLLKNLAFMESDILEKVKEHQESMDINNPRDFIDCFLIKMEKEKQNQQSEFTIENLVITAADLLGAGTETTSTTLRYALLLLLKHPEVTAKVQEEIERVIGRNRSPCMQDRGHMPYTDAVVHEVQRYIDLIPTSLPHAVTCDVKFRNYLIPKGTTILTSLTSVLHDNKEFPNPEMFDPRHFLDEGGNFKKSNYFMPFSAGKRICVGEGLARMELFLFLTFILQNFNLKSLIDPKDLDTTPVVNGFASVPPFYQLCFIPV
Cytochrome P450 3A4 (Homo sapiens), sequence (P08684 whole entry, looked up): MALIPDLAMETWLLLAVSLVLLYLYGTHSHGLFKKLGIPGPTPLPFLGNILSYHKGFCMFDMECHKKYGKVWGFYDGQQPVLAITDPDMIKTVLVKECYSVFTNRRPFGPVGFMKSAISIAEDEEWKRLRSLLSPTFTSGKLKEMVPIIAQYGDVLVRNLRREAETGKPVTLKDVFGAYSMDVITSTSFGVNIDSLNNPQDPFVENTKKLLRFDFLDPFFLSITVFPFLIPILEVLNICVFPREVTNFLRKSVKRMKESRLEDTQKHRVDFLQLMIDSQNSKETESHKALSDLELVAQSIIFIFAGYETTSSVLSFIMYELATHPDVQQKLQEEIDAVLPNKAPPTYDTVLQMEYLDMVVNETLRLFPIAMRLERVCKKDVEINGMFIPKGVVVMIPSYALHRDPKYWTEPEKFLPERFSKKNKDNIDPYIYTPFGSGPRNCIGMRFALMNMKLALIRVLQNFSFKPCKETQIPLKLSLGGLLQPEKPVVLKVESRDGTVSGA
Caspase-3 (Homo sapiens), sequence (P42574 whole entry, looked up): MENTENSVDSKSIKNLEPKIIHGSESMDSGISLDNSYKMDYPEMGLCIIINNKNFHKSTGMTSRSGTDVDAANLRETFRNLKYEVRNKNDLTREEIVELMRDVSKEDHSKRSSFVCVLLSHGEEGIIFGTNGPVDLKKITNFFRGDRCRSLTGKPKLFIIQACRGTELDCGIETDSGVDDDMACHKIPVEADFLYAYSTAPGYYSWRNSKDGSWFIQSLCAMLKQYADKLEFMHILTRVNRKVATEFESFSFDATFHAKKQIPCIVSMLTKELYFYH

Nc1c(Cl)c(Cl)nc(C(=O)O)c1Cl
inactive: [1] | [2] | [3] | [4] | [5] | [6] | [7] | [8] | [10] | [11] | [12] | [13] | [14] | [15] | [16] | [17] | [18] | [19] | [20]
active: [9] 50 µM

CNC(=O)Oc1cccc2ccccc12
active: [8] 0.0808 µM | [11] 25.6 µM
inactive: [1] | [2] | [3] | [4] | [5] | [6] | [7] | [9] | [10] | [12] | [13] | [14] | [15] | [16] | [17] | [18] | [19] | [20]

N#Cc1c(Cl)cccc1Cl
inactive: [1] | [2] | [3] | [4] | [5] | [6] | [7] | [8] | [9] | [10] | [12] | [13] | [14] | [15] | [16] | [17] | [18] | [19] | [20]
active: [11] 12.1 µM

COc1ccc(-c2ccccc2)cc1NNC(=O)OC(C)C
inactive: [1] | [2] | [3] | [4] | [5] | [6] | [7] | [8] | [10] | [11] | [12] | [13] | [14] | [15] | [16] | [17] | [18] | [19] | [20]
active: [9] 74.5 µM

N#CN=C1SCCN1Cc1ccc(Cl)nc1
active: [11] 28.6 µM | [12] 34.1 µM | [17] 30.6 µM
inactive: [1] | [2] | [3] | [4] | [5] | [6] | [7] | [8] | [9] | [10] | [13] | [14] | [15] | [16] | [18] | [19] | [20]

COCc1cnc(C2=NC(C)(C(C)C)C(=O)N2)c(C(=O)O)c1 (stereo not given)
inactive: [1] | [2] | [3] | [4] | [5] | [6] | [7] | [8] | [9] | [10] | [11] | [12] | [13] | [14] | [15] | [16] | [17] | [18] | [19] | [20]

Source: PubChem BioAssay (EPA / NIEHS)
